# From article PMC7862700, “An all-to-all approach to the identification of sequence-specific readers for epigenetic DNA modifications on cytosine”
# How the values were obtained:
# Assay in all cases: DAPPL (digital affinity profiling via proximity ligation, sequencing); 10 mM Tris-HCl pH 7.5, 50 mM NaCl, 1 mM DTT, 4% glycerol, room temperature, 30 min; GST-TFs on glutathione beads, 16-mer random dsDNA library, 0.1% formaldehyde crosslink after washing; high values mean tight binding
# FEV = target: T1, FEV (Homo sapiens, UniProt Q99581 1-238); conditions: protein: recombinant; tags: N-terminal GST; dsDNA, one strand shown
# T1 sequence: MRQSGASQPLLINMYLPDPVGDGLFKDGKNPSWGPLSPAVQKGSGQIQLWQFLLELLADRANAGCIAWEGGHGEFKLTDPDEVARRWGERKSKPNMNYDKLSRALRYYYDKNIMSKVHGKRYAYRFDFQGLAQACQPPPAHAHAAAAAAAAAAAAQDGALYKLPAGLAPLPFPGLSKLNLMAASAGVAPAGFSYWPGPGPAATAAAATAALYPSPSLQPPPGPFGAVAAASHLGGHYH
# Method in brief: (§1)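 The binding signal reported is, for every hexamer, its read frequency for a factor over its read frequency for the tag-only sample. Reads came from pools of yeast-expressed, GST-fused human transcription factors on glutathione beads, barcoded with DNA and mixed with that sample, which were incubated with 200 nmole of a random double-stranded 16-mer DNA library in Tris/NaCl/DTT/glycerol buffer at room temperature for 30 min. After washing, the pools were crosslinked with 0.1% formaldehyde, proximity-ligated with BsaI/T4 ligase for 1 h at 37 °C, PCR-amplified and sequenced on an Illumina NextSeq500.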
# ETV5 = ETV5 (Homo sapiens, UniProt P41161 1-510); conditions: protein: recombinant; tags: N-terminal GST; dsDNA, one strand shown
# Method in brief: as §1
# HSF1 = HSF1 (Homo sapiens, UniProt Q00613 1-529); conditions: protein: recombinant; tags: N-terminal GST; chain copies: 3; dsDNA, one strand shown
# Method in brief: as §1
# SPIC = target: T2, SPIC (Homo sapiens, UniProt Q8N5J4 1-248); conditions: protein: recombinant; tags: N-terminal GST; dsDNA, one strand shown
# T2 sequence: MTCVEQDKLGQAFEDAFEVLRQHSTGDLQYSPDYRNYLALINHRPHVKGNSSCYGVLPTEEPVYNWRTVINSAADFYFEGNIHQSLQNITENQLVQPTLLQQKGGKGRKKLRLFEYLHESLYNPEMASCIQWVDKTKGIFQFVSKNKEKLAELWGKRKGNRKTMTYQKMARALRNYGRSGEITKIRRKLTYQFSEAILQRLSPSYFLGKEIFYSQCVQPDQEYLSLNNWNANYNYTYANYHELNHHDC
# Method in brief: as §1
# ELF4 = ELF4 (Homo sapiens, UniProt Q99607 1-663); conditions: protein: recombinant; tags: N-terminal GST; dsDNA, one strand shown
# Method in brief: as §1
# ELK4 = target: T3, ELK4 (Homo sapiens, UniProt P28324-2 1-405); conditions: protein: recombinant; tags: N-terminal GST; dsDNA, one strand shown
# T3 sequence: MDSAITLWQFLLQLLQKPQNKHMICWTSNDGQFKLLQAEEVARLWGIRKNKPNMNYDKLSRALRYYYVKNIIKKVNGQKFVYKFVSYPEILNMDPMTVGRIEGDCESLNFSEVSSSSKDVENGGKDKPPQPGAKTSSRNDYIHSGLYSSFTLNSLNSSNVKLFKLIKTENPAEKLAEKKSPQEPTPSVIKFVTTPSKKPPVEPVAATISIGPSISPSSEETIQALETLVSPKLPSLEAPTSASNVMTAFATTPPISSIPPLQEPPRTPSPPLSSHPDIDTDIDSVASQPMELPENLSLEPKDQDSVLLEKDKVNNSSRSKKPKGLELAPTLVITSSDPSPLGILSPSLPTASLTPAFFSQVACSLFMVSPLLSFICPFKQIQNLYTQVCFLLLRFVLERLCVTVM
# Method in brief: as §1
# ETV2 = target: T4, ETV2 (Homo sapiens, UniProt O00321 1-342); conditions: protein: recombinant; tags: N-terminal GST; dsDNA, one strand shown
# T4 sequence: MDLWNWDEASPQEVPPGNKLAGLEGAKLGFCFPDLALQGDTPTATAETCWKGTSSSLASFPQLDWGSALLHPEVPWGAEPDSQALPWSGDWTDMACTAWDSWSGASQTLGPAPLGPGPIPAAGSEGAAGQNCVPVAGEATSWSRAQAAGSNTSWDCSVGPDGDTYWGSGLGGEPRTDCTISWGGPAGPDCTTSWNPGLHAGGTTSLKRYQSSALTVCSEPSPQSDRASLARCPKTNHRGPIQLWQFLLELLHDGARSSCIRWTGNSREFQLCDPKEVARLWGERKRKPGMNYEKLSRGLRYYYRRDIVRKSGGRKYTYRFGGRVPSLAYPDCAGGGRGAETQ
# Method in brief: as §1
# ELF3 = target: T5, ELF3 (Homo sapiens, UniProt P78545 1-371); conditions: protein: recombinant; tags: N-terminal GST; dsDNA, one strand shown
# T5 sequence: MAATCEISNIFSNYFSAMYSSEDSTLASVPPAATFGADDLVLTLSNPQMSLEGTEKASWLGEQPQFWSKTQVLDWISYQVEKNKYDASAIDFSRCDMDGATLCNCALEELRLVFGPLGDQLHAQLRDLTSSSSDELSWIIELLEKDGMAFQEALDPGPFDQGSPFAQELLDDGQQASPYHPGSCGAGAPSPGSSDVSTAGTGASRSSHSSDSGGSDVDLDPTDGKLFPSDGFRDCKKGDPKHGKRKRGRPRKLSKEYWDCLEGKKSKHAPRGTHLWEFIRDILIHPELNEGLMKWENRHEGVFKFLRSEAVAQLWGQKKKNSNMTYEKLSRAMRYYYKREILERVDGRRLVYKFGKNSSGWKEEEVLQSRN
# Method in brief: as §1
# CRX = CRX (Homo sapiens, UniProt O43186 1-299); conditions: protein: recombinant; tags: N-terminal GST; dsDNA, one strand shown
# Method in brief: as §1
# ETV1 = ETV1 (Homo sapiens, UniProt P50549 1-477); conditions: protein: recombinant; tags: N-terminal GST; dsDNA, one strand shown
# Method in brief: as §1
# ERF = target: T6, ERF (Homo sapiens, UniProt P50548 1-548); conditions: protein: recombinant; tags: N-terminal GST; dsDNA, one strand shown
# T6 sequence: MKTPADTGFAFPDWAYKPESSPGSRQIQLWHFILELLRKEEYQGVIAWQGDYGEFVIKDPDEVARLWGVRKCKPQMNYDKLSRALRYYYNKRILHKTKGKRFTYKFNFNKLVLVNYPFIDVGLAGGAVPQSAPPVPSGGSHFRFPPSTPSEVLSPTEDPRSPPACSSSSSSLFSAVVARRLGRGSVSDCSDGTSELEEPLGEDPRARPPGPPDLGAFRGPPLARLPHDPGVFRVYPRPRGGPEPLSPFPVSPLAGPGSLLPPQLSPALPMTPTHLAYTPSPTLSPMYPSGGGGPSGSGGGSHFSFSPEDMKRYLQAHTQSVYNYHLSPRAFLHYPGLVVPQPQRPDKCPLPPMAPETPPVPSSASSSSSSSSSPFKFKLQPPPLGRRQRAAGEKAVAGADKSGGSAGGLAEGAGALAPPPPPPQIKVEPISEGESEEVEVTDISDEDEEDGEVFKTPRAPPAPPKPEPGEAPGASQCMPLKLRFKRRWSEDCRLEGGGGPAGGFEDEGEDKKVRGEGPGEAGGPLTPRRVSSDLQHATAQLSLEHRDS
# Method in brief: as §1
# ETV3L = target: T7, ETV3L (Homo sapiens, UniProt Q6ZN32 1-361); conditions: protein: recombinant; tags: N-terminal GST; dsDNA, one strand shown
# T7 sequence: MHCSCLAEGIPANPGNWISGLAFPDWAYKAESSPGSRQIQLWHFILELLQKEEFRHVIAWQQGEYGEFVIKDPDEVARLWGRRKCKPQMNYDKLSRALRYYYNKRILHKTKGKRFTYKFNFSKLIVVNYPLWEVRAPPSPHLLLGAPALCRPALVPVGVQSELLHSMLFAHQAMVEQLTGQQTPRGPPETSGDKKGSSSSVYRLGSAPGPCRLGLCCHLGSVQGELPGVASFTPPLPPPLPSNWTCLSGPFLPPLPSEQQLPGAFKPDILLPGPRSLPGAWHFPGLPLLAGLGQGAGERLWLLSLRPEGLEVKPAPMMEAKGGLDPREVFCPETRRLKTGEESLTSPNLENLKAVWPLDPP
# Method in brief: as §1
# ETS2 = target: T8, ETS2 (Homo sapiens, UniProt P15036 1-469); conditions: protein: recombinant; tags: N-terminal GST; dsDNA, one strand shown
# T8 sequence: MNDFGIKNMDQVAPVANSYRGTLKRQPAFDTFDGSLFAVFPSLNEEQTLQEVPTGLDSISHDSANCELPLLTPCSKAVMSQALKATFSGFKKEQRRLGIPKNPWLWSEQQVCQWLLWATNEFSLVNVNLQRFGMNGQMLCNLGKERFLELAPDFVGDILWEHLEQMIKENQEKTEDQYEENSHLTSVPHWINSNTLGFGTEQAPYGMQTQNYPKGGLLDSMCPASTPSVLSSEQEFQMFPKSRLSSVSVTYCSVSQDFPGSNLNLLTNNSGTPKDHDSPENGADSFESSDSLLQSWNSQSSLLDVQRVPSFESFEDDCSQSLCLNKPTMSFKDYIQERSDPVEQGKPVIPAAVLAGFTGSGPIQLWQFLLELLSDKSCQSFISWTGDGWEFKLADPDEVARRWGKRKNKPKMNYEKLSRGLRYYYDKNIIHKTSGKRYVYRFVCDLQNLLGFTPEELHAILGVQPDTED
# Method in brief: as §1
# SPDEF = target: T9, SPDEF (Homo sapiens, UniProt O95238 1-335); conditions: protein: recombinant; tags: N-terminal GST; dsDNA, one strand shown
# T9 sequence: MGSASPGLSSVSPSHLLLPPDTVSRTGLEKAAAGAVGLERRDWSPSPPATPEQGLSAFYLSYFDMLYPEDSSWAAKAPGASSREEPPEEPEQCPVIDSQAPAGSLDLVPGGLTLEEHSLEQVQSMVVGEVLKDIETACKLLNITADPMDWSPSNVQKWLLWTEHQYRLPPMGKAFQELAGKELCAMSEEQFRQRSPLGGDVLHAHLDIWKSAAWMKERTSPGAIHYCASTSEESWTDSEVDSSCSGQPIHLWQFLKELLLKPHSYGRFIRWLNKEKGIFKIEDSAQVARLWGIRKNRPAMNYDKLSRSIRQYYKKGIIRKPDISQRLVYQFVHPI
# Method in brief: as §1
# ETV7 = target: T10, ETV7 (Homo sapiens, UniProt Q9Y603 1-341); conditions: protein: recombinant; tags: N-terminal GST; dsDNA, one strand shown
# T10 sequence: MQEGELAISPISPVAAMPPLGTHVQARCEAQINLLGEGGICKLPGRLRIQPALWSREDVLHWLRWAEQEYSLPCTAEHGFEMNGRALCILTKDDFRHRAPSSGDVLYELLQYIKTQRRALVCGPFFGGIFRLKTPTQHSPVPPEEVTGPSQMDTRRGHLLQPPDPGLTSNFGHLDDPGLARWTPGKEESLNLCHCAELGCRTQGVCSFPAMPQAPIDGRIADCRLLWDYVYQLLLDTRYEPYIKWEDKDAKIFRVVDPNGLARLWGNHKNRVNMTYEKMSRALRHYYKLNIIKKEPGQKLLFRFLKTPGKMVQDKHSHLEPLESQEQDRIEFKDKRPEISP
# Method in brief: as §1
# ELF5 = target: T11, ELF5 (Homo sapiens, UniProt Q9UKW6-2 1-255); conditions: protein: recombinant; tags: N-terminal GST; dsDNA, one strand shown
# T11 sequence: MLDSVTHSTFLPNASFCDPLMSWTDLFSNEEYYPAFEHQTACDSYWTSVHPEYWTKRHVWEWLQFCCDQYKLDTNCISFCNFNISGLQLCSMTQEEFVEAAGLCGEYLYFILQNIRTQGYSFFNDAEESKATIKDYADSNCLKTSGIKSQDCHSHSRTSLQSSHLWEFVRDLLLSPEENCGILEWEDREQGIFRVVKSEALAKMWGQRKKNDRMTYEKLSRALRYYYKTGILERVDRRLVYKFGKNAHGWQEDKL
# Method in brief: as §1
# ETV3 = target: T12, ETV3 (Homo sapiens, UniProt P41162-2 1-143); conditions: protein: recombinant; tags: N-terminal GST; dsDNA, one strand shown
# T12 sequence: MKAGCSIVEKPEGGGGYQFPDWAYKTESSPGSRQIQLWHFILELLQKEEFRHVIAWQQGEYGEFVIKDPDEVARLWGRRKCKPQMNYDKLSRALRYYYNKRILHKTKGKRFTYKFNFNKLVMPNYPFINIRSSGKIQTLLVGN
# Method in brief: as §1
# ETV6 = ETV6 (Homo sapiens, UniProt P41212 1-452); conditions: protein: recombinant; tags: N-terminal GST; dsDNA, one strand shown
# Method in brief: as §1
# Chain of ETV6 (P41212 whole entry): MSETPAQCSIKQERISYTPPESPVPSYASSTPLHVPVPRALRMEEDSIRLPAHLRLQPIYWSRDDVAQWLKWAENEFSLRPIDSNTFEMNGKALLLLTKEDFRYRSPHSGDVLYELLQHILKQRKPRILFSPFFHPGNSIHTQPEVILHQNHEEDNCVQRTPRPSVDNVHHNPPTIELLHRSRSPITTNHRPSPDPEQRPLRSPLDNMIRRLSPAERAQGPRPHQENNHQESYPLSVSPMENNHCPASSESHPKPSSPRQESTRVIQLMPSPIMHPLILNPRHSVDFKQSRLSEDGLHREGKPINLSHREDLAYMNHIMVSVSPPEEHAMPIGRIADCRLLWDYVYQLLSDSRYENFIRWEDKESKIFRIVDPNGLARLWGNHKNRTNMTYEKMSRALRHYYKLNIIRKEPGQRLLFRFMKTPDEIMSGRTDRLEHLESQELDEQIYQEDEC
# Chain of ELF4 (Q99607 whole entry): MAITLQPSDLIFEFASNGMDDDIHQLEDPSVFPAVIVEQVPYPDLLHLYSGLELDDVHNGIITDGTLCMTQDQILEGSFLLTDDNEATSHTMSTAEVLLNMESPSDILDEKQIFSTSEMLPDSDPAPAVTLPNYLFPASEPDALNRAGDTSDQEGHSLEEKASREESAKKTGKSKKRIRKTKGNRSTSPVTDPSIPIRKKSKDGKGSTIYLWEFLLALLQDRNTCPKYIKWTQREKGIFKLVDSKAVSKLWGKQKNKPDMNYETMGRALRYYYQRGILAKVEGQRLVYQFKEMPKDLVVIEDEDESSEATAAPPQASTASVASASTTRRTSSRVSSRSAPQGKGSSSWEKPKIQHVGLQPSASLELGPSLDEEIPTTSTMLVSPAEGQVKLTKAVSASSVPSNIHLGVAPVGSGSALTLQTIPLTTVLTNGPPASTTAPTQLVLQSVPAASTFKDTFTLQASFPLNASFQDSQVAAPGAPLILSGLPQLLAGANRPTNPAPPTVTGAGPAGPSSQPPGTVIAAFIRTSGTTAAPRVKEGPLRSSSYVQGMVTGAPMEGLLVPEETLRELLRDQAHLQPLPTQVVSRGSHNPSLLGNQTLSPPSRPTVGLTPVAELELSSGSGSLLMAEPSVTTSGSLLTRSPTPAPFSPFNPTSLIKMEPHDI
# Chain of HSF1 (Q00613 whole entry): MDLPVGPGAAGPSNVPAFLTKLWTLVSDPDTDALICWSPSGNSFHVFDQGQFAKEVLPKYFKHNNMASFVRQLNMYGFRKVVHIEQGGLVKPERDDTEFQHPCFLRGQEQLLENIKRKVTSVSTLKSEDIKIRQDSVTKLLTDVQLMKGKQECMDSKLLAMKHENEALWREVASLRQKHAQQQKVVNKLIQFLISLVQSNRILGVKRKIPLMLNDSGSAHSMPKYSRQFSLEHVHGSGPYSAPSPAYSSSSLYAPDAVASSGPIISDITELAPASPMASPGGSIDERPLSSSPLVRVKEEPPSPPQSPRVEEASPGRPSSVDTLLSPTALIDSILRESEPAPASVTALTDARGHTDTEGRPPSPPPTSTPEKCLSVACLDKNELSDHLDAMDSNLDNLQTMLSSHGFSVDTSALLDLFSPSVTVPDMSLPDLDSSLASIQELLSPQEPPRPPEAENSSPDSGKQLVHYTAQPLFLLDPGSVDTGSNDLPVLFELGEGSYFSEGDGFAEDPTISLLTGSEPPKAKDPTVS
# Chain of CRX (O43186 whole entry): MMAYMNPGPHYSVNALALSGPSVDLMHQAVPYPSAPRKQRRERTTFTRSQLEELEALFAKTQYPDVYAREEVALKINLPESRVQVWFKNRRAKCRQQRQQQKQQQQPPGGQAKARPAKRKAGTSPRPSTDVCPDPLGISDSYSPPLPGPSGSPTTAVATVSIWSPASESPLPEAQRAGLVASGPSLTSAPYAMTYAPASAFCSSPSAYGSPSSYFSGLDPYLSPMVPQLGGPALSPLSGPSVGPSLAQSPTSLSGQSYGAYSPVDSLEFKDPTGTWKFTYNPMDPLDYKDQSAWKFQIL
# Chain of ETV5 (P41161 whole entry): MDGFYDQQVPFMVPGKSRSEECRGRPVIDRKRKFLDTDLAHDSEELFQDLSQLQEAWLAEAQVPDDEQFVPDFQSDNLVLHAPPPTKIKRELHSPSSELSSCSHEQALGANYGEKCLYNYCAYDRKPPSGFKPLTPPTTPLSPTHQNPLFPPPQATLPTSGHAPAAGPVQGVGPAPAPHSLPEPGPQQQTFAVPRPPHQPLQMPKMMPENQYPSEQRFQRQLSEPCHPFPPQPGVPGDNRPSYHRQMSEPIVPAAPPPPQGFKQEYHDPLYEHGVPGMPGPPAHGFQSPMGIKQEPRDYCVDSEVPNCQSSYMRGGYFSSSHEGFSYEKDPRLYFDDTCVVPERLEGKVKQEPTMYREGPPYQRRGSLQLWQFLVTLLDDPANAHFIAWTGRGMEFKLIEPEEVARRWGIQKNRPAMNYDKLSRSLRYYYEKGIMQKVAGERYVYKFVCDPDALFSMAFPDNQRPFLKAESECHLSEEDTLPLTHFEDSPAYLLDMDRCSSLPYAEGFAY
# Chain of ETV1 (P50549 whole entry): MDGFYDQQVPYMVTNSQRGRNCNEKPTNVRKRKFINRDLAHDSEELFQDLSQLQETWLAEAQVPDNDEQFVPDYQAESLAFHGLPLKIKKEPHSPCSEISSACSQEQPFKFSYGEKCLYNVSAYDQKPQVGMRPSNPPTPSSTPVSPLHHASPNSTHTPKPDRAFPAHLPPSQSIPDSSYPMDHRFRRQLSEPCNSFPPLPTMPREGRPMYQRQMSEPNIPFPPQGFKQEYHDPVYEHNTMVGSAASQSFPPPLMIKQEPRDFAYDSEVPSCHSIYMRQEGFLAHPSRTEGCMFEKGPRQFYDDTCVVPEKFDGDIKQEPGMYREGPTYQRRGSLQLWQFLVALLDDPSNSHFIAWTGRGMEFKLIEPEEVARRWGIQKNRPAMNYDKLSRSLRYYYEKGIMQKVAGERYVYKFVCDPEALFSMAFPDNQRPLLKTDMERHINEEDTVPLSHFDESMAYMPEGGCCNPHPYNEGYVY
sequence,measurement,setting,value
TTCAAG,binding signal,FEV,"1.2 fold enrichment (6-mer frequency, TF over GST control)"
same,binding signal,ETV5,"1.23 fold enrichment (6-mer frequency, TF over GST control)"
same,binding signal,HSF1,"1.49 fold enrichment (6-mer frequency, TF over GST control)"
same,binding signal,SPIC,"1.24 fold enrichment (6-mer frequency, TF over GST control)"
same,binding signal,ELF4,"1.29 fold enrichment (6-mer frequency, TF over GST control)"
same,binding signal,ELK4,"1.32 fold enrichment (6-mer frequency, TF over GST control)"
same,binding signal,ETV2,"1.1 fold enrichment (6-mer frequency, TF over GST control)"
same,binding signal,ELF3,"1.23 fold enrichment (6-mer frequency, TF over GST control)"
same,binding signal,CRX,"1.18 fold enrichment (6-mer frequency, TF over GST control)"
same,binding signal,ETV1,"1.29 fold enrichment (6-mer frequency, TF over GST control)"
same,binding signal,ERF,"1.27 fold enrichment (6-mer frequency, TF over GST control)"
same,binding signal,ETV3L,"1.31 fold enrichment (6-mer frequency, TF over GST control)"
same,binding signal,ETS2,"1.21 fold enrichment (6-mer frequency, TF over GST control)"
same,binding signal,SPDEF,"1.31 fold enrichment (6-mer frequency, TF over GST control)"
same,binding signal,ETV7,"1.28 fold enrichment (6-mer frequency, TF over GST control)"
same,binding signal,ELF5,"1.18 fold enrichment (6-mer frequency, TF over GST control)"
same,binding signal,ETV3,"1.42 fold enrichment (6-mer frequency, TF over GST control)"
same,binding signal,ETV6,"1.26 fold enrichment (6-mer frequency, TF over GST control)"
